Experiment [1] concerns the target Cellular tumor antigen p53 (Homo sapiens) (UniProt P04637). Briefly: Primary qHTS for small molecule compounds that upregulate eGFP-tagged delta133p53alpha (in C-terminal) cells. (AID 2060324). Also: potency is read from the fitted curve at half-maximal effect. The gist of the method: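 Read-out: gated-cell GFP peak intensity (laser scanning cytometer), plate-normalized with DMSO as 0% activity, after 24 h compound exposure at 37C. Cells were C-terminal eGFP-tagged delta133p53alpha NCI-H358, doxycycline-induced (100 ng/ml, 24 h) before plating.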
(In general: Quantitative high-throughput screening tests each substance at several concentrations.)

Experiment [2] concerns the target Aldehyde dehydrogenase, mitochondrial (Homo sapiens) (UniProt P05091). The experiment in a line: qHTS for Inhibitors of the Aldehyde Dehydrogenase Family (ALDH2) Validation screens (AID 2061302; active = well fitted inhibition curve with a large enough effect; title and protocol of this record describe different tests;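 also: plate controls were DMSO vehicle for no effect and maximal DPI positive control response for full effect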).
The target in experiment [3] is Retinaldehyde dehydrogenase 3 (Homo sapiens) (UniProt P47895). The experiment in a line: qHTS for Inhibitors of the Aldehyde Dehydrogenase Family (ALDH1A3) Validation screen (AID 2061312). Also: % is scaled to controls: 0 for no effect and ±100 for the full control effect; nearly all actives have a fitted effect of over 45% in size.
Experiment [4] has the same target. The experiment in a line: qHTS for Inhibitors of the Aldehyde Dehydrogenase Family (ALDH1A3) Confirmatory screens (AID 2061311). Also: potency is read from the fitted curve at half-maximal effect; nearly all actives have a fitted effect of over 60% in size.
For experiment [5], the target named is Retinal dehydrogenase 2 (Homo sapiens) (UniProt O94788). The experiment in a line: qHTS for Inhibitors of the Aldehyde Dehydrogenase Family (ALDH1A2) Confirmation screens (AID 2061314). Also: potency is read from the fitted curve at half-maximal effect; nearly all actives have a fitted effect of over 65% in size.
In experiment [6] the target is Aldehyde dehydrogenase 1A1 (Homo sapiens) (UniProt P00352). The experiment in a line: qHTS for Inhibitors of the Aldehyde Dehydrogenase Family (ALDH1A1) Confirmatory screens (AID 2061316). Also: potency is read from the fitted curve at half-maximal effect; nearly all actives have a fitted effect of over 65% in size.
Experiment [7] addresses Aldehyde dehydrogenase, mitochondrial (Homo sapiens) (UniProt P05091). Briefly: qHTS for Inhibitors of the Aldehyde Dehydrogenase Family (ALDH2) Primary screen (AID 2061308).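 Also: plate controls were vehicle for no effect and reference inhibitor for full effect; nearly all actives have a fitted effect of over 55% in size.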
The target in experiment [8] is Retinaldehyde dehydrogenase 3 (Homo sapiens) (UniProt P47895). Briefly: qHTS for Inhibitors of the Aldehyde Dehydrogenase Family (ALDH1A3) Primary screen (AID 2061315).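 Also: plate controls were DMSO vehicle for no effect and reference inhibitor for full effect.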
The nature of experiment [9]: BET inhibitor-based combinations targeting novel dependencies in MECOM-rearranged (r) AML: HNT-34 cell line (AID 2202234). Also: potency is read from the fitted curve at half-maximal effect; nearly all actives have a fitted effect of over 35% in size. The gist of the method:
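First, 500 cells per well were seeded; next, drugs were pinned as 11-point doses; then plates sat 48 hr in the incubator; finally CellTiter-Glo was added and luminescence read, with AUC and Z-AUC computed.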

A short description of experiment [10]: BET inhibitor-based combinations targeting novel dependencies in MECOM-rearranged (r) AML: AML-191 cell line (AID 2202236;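 also: plate controls were vehicle wells for no effect and wells without cells for full effect; nearly all actives have a fitted effect of over 35% in size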). Put shortly: (§1)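 Each compound was tested at eleven concentrations on cells seeded at 500/well. After two days' incubation, ATP-based luminescence reported viability; responses relative to DMSO and blank wells yielded AUC and cell-line-centred Z-AUC.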

A short description of experiment [11]: BET inhibitor-based combinations targeting novel dependencies in MECOM-rearranged (r) AML: AML-194 cell line (AID 2202237;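 also: plate controls were vehicle wells for no effect and wells without cells for full effect; nearly all actives have a fitted effect of over 40% in size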). Put shortly: as §1

Molecules are shown by their SMILES. Inconclusive results are not listed. Active and inactive are the calls of the source. Unless noted, calls follow the shape of the dose curve; as a rule, active = well fitted curve in the direction sought with a large enough effect; inconclusive = small, poorly fitted or top-dose-only effect, or another doubt; inactive = no such curve, though single readings can be large; an effect the other way counts as inactive or inconclusive.

Chain of Cellular tumor antigen p53 (Homo sapiens) (P04637 whole entry, looked up): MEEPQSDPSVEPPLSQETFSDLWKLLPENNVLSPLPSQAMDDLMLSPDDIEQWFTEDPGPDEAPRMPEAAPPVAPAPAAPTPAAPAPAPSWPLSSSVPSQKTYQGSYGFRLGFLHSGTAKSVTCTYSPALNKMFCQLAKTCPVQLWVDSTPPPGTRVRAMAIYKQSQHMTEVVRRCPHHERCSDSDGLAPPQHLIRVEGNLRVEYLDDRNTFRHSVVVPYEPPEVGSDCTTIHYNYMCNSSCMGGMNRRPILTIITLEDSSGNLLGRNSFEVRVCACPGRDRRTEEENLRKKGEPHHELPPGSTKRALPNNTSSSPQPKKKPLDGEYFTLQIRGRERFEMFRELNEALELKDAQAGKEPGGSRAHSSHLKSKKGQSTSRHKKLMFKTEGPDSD

Take `CC(=O)O[C@H]1Cc2ccccc2N(C(N)=O)c2ccccc21`: the Potency entry in experiment [1], in [2] and in experiment [3] was “inactive” in each case.

As for `O=P(O)(O)C(Cl)(Cl)P(=O)(O)O`, the Potency entry in [1], in experiment [2] and in experiment [3] was “inactive” each time.

For `O=C(N[C@@H](Cc1ccccc1)C(=O)CCl)OCc1ccccc1`, the Potency is 12 µM (active) in experiment [1], 11.2 µM (active) in [4], 0.798 µM (active) in experiment [5] and 0.318 µM (active) in [6]. For the same compound, the Potency entry in experiment [3] was “inactive”.

On to `CN(C)CC[C@@H](c1ccc(Br)cc1)c1ccccn1`, for which the Potency entry in experiment [2] and in experiment [3] was “inactive” throughout.

Consider `CCN(CC)CCCC(C)Nc1ccnc2cc(Cl)ccc12` (stereo not given), for which the Potency entry in experiment [2] and in experiment [3] was “inactive” in each case. The figures for the activity change, negative = inhibition in [7] and in [8] were 0.897% [at 11.2 µM] (inactive) and 6.44% [at 11.2 µM] (inactive), respectively. Besides, the Potency in [9] was 5.39 µM (active). For the same compound, the values for the viability (% of control) in [10] and in experiment [11] were 95.1% [at 8.46 µM] (inactive) and 111% [at 8.46 µM] (inactive), respectively.

Source of the values: PubChem BioAssay (NCATS).
